PubChem BioAssay AID1159580 (chemical genetic matrix, 2015)
Where “and” joins values, the source holds several entries; their conditions need not be identical. Equal entries are not always repeated. Screen size: about 5,500 compounds; about 2,000 (36%) were called active. Inconclusive results (about 18%) are left out. Cut-off read from the data, not from the text of the source: active = normalized growth mostly below about 0.91 (no sharp cut-off); inconclusive = no clear call, values can overlap the other calls; inactive = mostly above about 0.92. Some of the results follow.

Assay: chemical genetic growth profiling, strain panel (AID 1159580);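 note: tested at 20 µM; growth read once vehicle control cultures reached saturation at 30 °C; 1 = growth at the plate median or of vehicle wells; lower values mean less growth of the strain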
Settings: S. cerevisiae deletion strains, growth OD

Measured: normalized growth

O=C(O)CCC1NCC2CC1CN1CCCCC21 (configuration not stated)
inactive: locus YAL013W, strain DEP1, hits give low values 1 | locus YAL021C, strain ccr4, hits give low values 0.97 | locus YAL026C, strain drs2, hits give low values 0.974 | locus YAL030W, strain snc1, hits give low values 0.969 | locus YBL061C, strain skt5, hits give low values 0.975 | locus YBR009C, strain hhf1, hits give low values 0.989 | locus YBR021W, strain FUR4, hits give low values 1.01 | locus YBR023C, strain chs3, hits give low values 0.983 | locus YBR171W, strain sec66, hits give low values 0.999 | locus YBR229C, strain ROT2, hits give low values 1.01 | locus YBR231C, strain swc5, hits give low values 0.986 | locus YBR279W, strain paf1, hits give low values 0.977 | locus YCL011C, strain gbp2, hits give low values 0.975 | locus YCL016C, strain dcc1, hits give low values 0.98 | locus YCL029C, strain bik1, hits give low values 0.997 | locus YCL061C, strain MRC1, hits give low values 0.989 | locus YCL069W, strain vba3, hits give low values 0.985 | locus YCR088W, strain abp1, hits give low values 0.982 | locus YDL005C, strain med2, hits give low values 0.969 | locus YDL035C, strain GPR1, hits give low values 1.02 | locus YDL040C, strain nat1, hits give low values 0.982 | locus YDL074C, strain BRE1, hits give low values 0.999 | locus YDL101C, strain DUN1, hits give low values 1 | locus YDL134C, strain PPH21, hits give low values 1 | locus YDL185W, strain tfp1, hits give low values 0.997 | locus YDL192W, strain arf1, hits give low values 0.998 | locus YDR001C, strain nth1, hits give low values 0.967 | locus YDR069C, strain doa4, hits give low values 0.987 | locus YDR101C, strain arx1, hits give low values 0.999 | locus YDR137W, strain rgp1, hits give low values 0.975 | locus YDR150W, strain NUM1, hits give low values 0.998 | locus YDR159W, strain sac3, hits give low values 0.978 | locus YDR162C, strain NBP2, hits give low values 1 | locus YDR195W, strain ref2 0.975 | locus YDR297W, strain sur2, hits give low values 0.974 | locus YDR318W, strain mcm21, hits give low values 1.02 | locus YDR334W, strain swr1, hits give low values 0.931 | locus YDR335W, strain msn5, hits give low values 0.969 | locus YDR388W, hits give low values 0.994 | locus YDR392W, strain spt3, hits give low values 0.914 | locus YDR502C, strain sam2, hits give low values 0.988 | locus YEL003W, strain gim4, hits give low values 0.967 | locus YEL037C, strain rad23, hits give low values 0.999 | locus YEL061C, strain CIN8 (second series), hits give low values 0.97 | locus YEL061C, strain CIN8, hits give low values 1.02 | locus YER015W, strain faa2, hits give low values 0.966 | locus YER016W, strain bim1, hits give low values 0.973 | locus YER110C, hits give low values 0.999 | locus YER111C, strain swi4, hits give low values 0.98 | locus YER155C, strain BEM2 (second series), hits give low values 0.999 | locus YER155C, strain BEM2, hits give low values 1 | locus YER167W, strain BCK2, hits give low values 1 | locus YFR010W, strain ubp6, hits give low values 0.974 | locus YGL078C, strain dbp3, hits give low values 0.982 | locus YGL086W, strain mad1, hits give low values 1.02 | locus YGL167C, strain pmr1, hits give low values 0.965 | locus YGL173C, strain kem1, hits give low values 0.963 | locus YGL227W, strain vid30, hits give low values 0.986 | locus YGL240W, strain doc1, hits give low values 0.985 | locus YGL248W, strain PDE1, hits give low values 1 | locus YGL253W, strain hxk2, hits give low values 0.978 | locus YGR078C, strain PAC10, hits give low values 1 | locus YGR135W, strain pre9, hits give low values 0.98 | locus YGR229C, strain SMI1, hits give low values 0.983 | locus YGR252W, strain gcn5, hits give low values 1.06 | locus YHR013C, strain ard1, hits give low values 0.95 | locus YHR027C, strain rpn1, hits give low values 0.953 | locus YHR030C, strain SLT2, hits give low values 1.01 and 1.03 | locus YHR079C, strain IRE1 (second series), hits give low values 1 | locus YHR079C, strain IRE1, hits give low values 1.01 | locus YHR094C, strain hxt1, hits give low values 0.999 | locus YHR129C, strain ARP1, hits give low values 1.01 | locus YHR142W, strain chs7, hits give low values 0.938 | locus YHR200W, strain rpn10, hits give low values 1 | locus YIL066C, strain RNR3, hits give low values 1.02 | locus YIL073C, strain SPO22, hits give low values 1.03 | locus YIL125W, strain kgd1, hits give low values 0.993 | locus YIR030C, strain dcg1, hits give low values 0.986 | locus YJL092W, strain hpr5, hits give low values 0.979 | locus YJL095W, strain BCK1 (second series), hits give low values 0.976 | locus YJL095W, strain BCK1, hits give low values 1 | locus YJL115W, strain asf1, hits give low values 0.958 | locus YJL129C, strain trk1, hits give low values 0.952 | locus YJL134W, strain LCB3, hits give low values 0.999 | locus YJL154C, strain vps35, hits give low values 0.967 | locus YJL164C, strain tpk1, hits give low values 0.976 | locus YJL166W, strain qcr8, hits give low values 0.975 | locus YJL168C, strain set2, hits give low values 0.995 | locus YJL187C, strain SWE1 (second series), hits give low values 1.01 | locus YJL187C, strain SWE1, hits give low values 0.974 | locus YJR043C, strain POL32, hits give low values 1.03 | locus YJR066W, strain TOR1, hits give low values 0.98
